Measured values from PubChem BioAssay (NCI).
The panel holds about 79,000 compounds, 15% with a hit somewhere; the sample as a whole holds those more often. Activity calls are given as the source filed them. No stated cut-off is given here; in the data, active means growth inhibition above about 70%; inactive means the rest.

Columns and labels:
[1] = NCI Yeast Anticancer Drug Screen. Data for the rad50 strain (AID 155);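 further: 0% = growth of vehicle-only cultures of the same strain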; settings: S. cerevisiae rad50 strain growth inhibition, stronger effect = higher value
Procedure, shortened: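 Growth of the mutant yeast was measured after compound exposure and referenced to vehicle-treated cultures.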

[2] = NCI Yeast Anticancer Drug Screen. Data for the mec2-1 strain (AID 157); settings: S. cerevisiae mec2-1 strain, stronger effect = higher value
Procedure, shortened: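 Cells of the genetically defined mec2-1 yeast strain are incubated with test compound. Inhibition of growth is calculated against vehicle-treated controls.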

[3] = NCI Yeast Anticancer Drug Screen. Data for the sgs1 mgt1 strain (AID 161);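 further: 0% = growth of cultures given vehicle only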; settings: S. cerevisiae sgs1 mgt1 strain, stronger effect = higher value
Procedure, shortened: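 Genetically altered yeast, compound exposure, growth inhibition relative to vehicle.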

[4] = NCI Yeast Anticancer Drug Screen. Data for the cln2 rad14 strain (AID 165);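 further: 0% = growth equal to vehicle treated cultures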; settings: S. cerevisiae cln2 rad14 strain, stronger effect = higher value
Procedure, shortened: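 The screen exposed genetically defined yeast (cln2 rad14) to test compounds and scored growth inhibition relative to vehicle-treated controls.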

[5] = NCI Yeast Anticancer Drug Screen. Data for the bub3 strain (AID 167); settings: S. cerevisiae bub3 mutant strain, stronger effect = higher value
Procedure, shortened: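 Whole-cell yeast assay. The mutant strain was incubated with compounds, and growth inhibition was determined by comparison with vehicle-treated cells.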

[6] = NCI Yeast Anticancer Drug Screen. Data for the mlh1 rad18 strain (AID 175); settings: S. cerevisiae mlh1 rad18 strain growth inhibition, stronger effect = higher value
Procedure, shortened: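 Compound-treated yeast growth, normalised to vehicle controls. Strain bears defined DNA repair mutations.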

[7] = at 5.0 µM (retest, dose inferred, filed as 0.5)
[8] = at 50.0 µM (retest, dose inferred, filed as 5.0)

Measured: growth inhibition

O=[N+]([O-])c1ccc(NS(=O)(=O)c2ccccc2)c(NS(=O)(=O)c2ccccc2)c1
inactive: [1]; [7] 15% | [2]; [7] 14% | [3]; [7] 20% | [4]; [7] 27% | [4]; [8] 32% | [5]; [7] 6% | [5]; [8] 43% | [6]; [7] 11%
active: [1]; [8] 75% | [1]; at 50.0 µM 81.5% | [2]; [8] 76% | [2]; at 50.0 µM 73.4% | [3]; [8] 81% | [3]; at 50.0 µM 83.2% | [4]; at 50.0 µM 82.1% | [5]; at 50.0 µM 80.1% | [6]; [8] 90% | [6]; at 50.0 µM 71.7%

Cc1ccc(C2SCC(=O)N2c2ccc(-n3c(-c4ccccc4)nc4ccccc4c3=O)cc2)cc1 (configuration not stated)
inactive: [1]; [7] -16% | [2]; [7] -8% | [2]; [8] 55% | [2]; at 50.0 µM 67.5% | [3]; [7] -10% | [4]; [7] -16% | [5]; [7] -24% | [6]; [7] -8%
active: [1]; [8] 90% | [1]; at 50.0 µM 75.3% | [3]; [8] 81% | [3]; at 50.0 µM 77.2% | [4]; [8] 87% | [4]; at 50.0 µM 83.2% | [5]; [8] 74% | [5]; at 50.0 µM 72.7% | [6]; [8] 88% | [6]; at 50.0 µM 79.8%

C=C(CS(=O)(=O)c1ccccc1)[P+](c1ccccc1)(c1ccccc1)c1ccccc1
inactive: [1]; [7] 0% | [1]; at 50.0 µM 29.2% | [2]; [7] -6% | [2]; at 50.0 µM 37.5% | [3]; [7] -6% | [3]; at 50.0 µM 34.4% | [4]; [7] -1% | [4]; at 50.0 µM 28.5% | [5]; [7] -3% | [5]; at 50.0 µM 2.15% | [6]; [7] -2% | [6]; at 50.0 µM 67.5%
active: [1]; [8] 95% | [2]; [8] 92% | [3]; [8] 95% | [4]; [8] 81% | [5]; [8] 88% | [6]; [8] 92%

CC(=O)C1CCC2C3CC(F)C4(O)CC(O)CCC4(C)C3CCC12C (configuration not stated)
active: [1]; [8] 98% | [2]; [8] 99% | [3]; [8] 95% | [5]; at 50.0 µM 85.7% | [6]; [8] 99%
inactive: [1]; [7] -120% | [1]; at 50.0 µM 4.1% | [2]; [7] -3% | [2]; at 50.0 µM -1% | [3]; [7] -1% | [3]; at 50.0 µM 62% | [4]; [7] -6% | [4]; [8] 58% | [4]; at 50.0 µM -9.95% | [5]; [7] -4% | [5]; [8] 33% | [6]; [7] -20% | [6]; at 50.0 µM 32.4%

CCC1(O)c2ccccc2C(O)(CC)c2ccccc21 (configuration not stated)
active: [1]; at 50.0 µM 74% | [2]; at 50.0 µM 89.6% | [4]; at 50.0 µM 96.5% | [5]; at 50.0 µM 97% | [6]; at 50.0 µM 97.7%
inactive: [1]; [7] 11% | [1]; [8] 28% | [2]; [7] 3% | [2]; [8] 40% | [3]; [7] 5% | [3]; [8] 53% | [3]; at 50.0 µM 23.4% | [4]; [7] 3% | [4]; [8] 21% | [5]; [7] 7% | [5]; [8] 54% | [6]; [7] 14% | [6]; [8] 68%

CCCCCCC(=O)OCCN(CCOC(=O)CCCCCC)C(=O)C(C)OC(=O)CCCCCC (configuration not stated)
active: [1]; at 50.0 µM 91.7% | [2]; at 50.0 µM 85.4% | [3]; at 50.0 µM 98.4% | [5]; at 50.0 µM 98.2% | [6]; at 50.0 µM 97.6%
inactive: [1]; [7] 2% | [1]; [8] 56% | [2]; [7] 4% | [2]; [8] 19% | [3]; [7] 2% | [3]; [8] 62% | [4]; [7] 1% | [4]; [8] 18% | [4]; at 50.0 µM 66.2% | [5]; [7] -1% | [5]; [8] 66% | [6]; [7] -3% | [6]; [8] 58%

COc1cc(C/C=C/c2ccccc2)c(OC)cc1O
active: [4]; at 50.0 µM 76%
inactive: [1]; [7] 18% | [1]; [8] 30% | [1]; at 50.0 µM 63.6% | [2]; [7] 18% | [2]; [8] 24% | [2]; at 50.0 µM 61.7% | [3]; [7] 15% | [3]; [8] 37% | [3]; at 50.0 µM 54.4% | [4]; [7] 18% | [4]; [8] 29% | [5]; [7] 20% | [5]; [8] 29% | [5]; at 50.0 µM 64.8% | [6]; [7] 17% | [6]; [8] 35% | [6]; at 50.0 µM 48.5%

CC1C/C(=N\N(C)C)C(C#N)(C#N)C1(C#N)C#N (configuration not stated)
inactive: [1]; [7] 30% | [2]; [7] 45% | [3]; [7] 26% | [3]; at 50.0 µM 66.5% | [4]; [7] 27% | [4]; at 50.0 µM 37.8% | [5]; [7] 47% | [5]; at 50.0 µM 62.2% | [6]; [7] 59%
active: [1]; [8] 99% | [1]; at 50.0 µM 81% | [2]; [8] 99% | [2]; at 50.0 µM 81.1% | [3]; [8] 97% | [4]; [8] 79% | [5]; [8] 99% | [6]; [8] 99% | [6]; at 50.0 µM 92%

O=C(NCCCl)N1CCC(CN=c2cc3n(-c4ccc(Cl)cc4)c4ccccc4nc-3cc2Nc2ccc(Cl)cc2)CC1
active: [1]; [8] 99% | [1]; at 50.0 µM 98.6% | [2]; [8] 99% | [2]; at 50.0 µM 98.5% | [3]; [8] 99% | [3]; at 50.0 µM 98.7% | [4]; [8] 99% | [4]; at 50.0 µM 98.3% | [5]; [8] 99% | [5]; at 50.0 µM 98.4% | [6]; [8] 98% | [6]; at 50.0 µM 99%
inactive: [1]; [7] -33% | [2]; [7] -5% | [3]; [7] -22% | [4]; [7] -56% | [5]; [7] -11% | [6]; [7] -34%
